Records with an inconclusive call do not appear. Activity calls are given as the source filed them. The calls were made as follows, unless noted: active = hit-call score of the fitted dose curve at least 0.9, where 1 is the maximum; inconclusive = response in the unintended direction; inactive = score below 0.9.
Experiments:
[1] = test system: Sodium/Iodide Symporter (NIS), SLC5A5 (gene 6528); experiment: CPHEA_Stoker_NIS_Inhibition_RAIU: CPHEA's Radioactive Iodide Uptake (RAIU) Assay for Sodium/Iodide Symporter (NIS) Inhibition, Stoker and Laws Labs (AID 2283841)
Outline: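 Test chemicals, six concentrations from 0.001 to 100uM in 0.5% DMSO, were co-incubated with carrier-free 125I (final 329pM) on hNIS-HEK293T-EPA monolayers in pH 7.4 HEPES-buffered HBSS. Plates stood 2 hours at room temperature, then were washed cold and counted.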

[2] = CPHEA_Stoker_NIS_Cytotoxicity: Cytotoxicity Assessment for CPHEA's Radioactive Iodide Uptake (RAIU) Assay for Sodium/Iodide Symporter (NIS) Inhibition, Stoker and Laws Labs (AID 2283897)
Outline: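 Viability in hNIS-HEK293T-EPA cells is scored as a drop in luciferase-detected ATP following 2-hour room-temperature exposure (0.001–100uM; triplicate wells, three cell passages), with DMSO as negative control.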

PGR (gene 5241) [3] = target: PGR (gene 5241) (UniProt P06401); experiment: TOX21_PR_BLA_Followup_Antagonist_ratio: Tox21 HEK293 Progesterone Receptor (PR) Antagonism Beta-lactamase Follow-Up Assay, Ratio (AID 2283934)
Outline: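 HEK293T PR-UAS-bla, 2% CS-FBS; 6 hr plating, then cpd + R5020 (1 nM final), 16 hr 37C/5% CO2. B/G FRET substrate 2 h RT. Ratio ch2/ch1 vs DMSO; CellTiter-Glo viability multiplexed, autofluorescence checked.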

PGR (gene 5241) [4] = target: PGR (gene 5241) (UniProt P06401); experiment: TOX21_PR_LUC_Followup_Antagonist: Tox21 HEK293 Progesterone Receptor (PR) Antagonism Luciferase Follow-Up Assay (AID 2283938);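 also: curve fitted upward as signal gain over DMSO baseline despite antagonist label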
Outline: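 HEK293-PR-A-luc cells were precultured 5 days in medium with 10% charcoal-stripped FBS, seeded 3,000/well, then exposed to compounds in DMSO for 16 h at 37C. Luciferase was read by ONE-Glo luminescence after 30 min at room temperature.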

[5] = TOX21_PR_BLA_Followup_Agonist_viability: Viability Assessment in the Tox21 HEK293 Progesterone Receptor (PR) Agonism Beta-lactamase Follow-Up Assay (AID 2283935);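 also: signal loss means lower viability so actives are cytotoxic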
Outline: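 HEK293T PR-UAS-bla, 3,000 cells/well, 2% CS-FBS; 6 hr pre-incubation; cpd in DMSO, 16 hr 37C; LiveBLAzer 2 hr RT, then CellTiter-Glo 30 min RT, luminescence. Decrease = lost viability.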

[6] = TOX21_PR_LUC_Followup_Antagonist_viability: Viability Assessment in the Tox21 HEK293 Progesterone Receptor (PR) Antagonism Luciferase Follow-Up Assay (AID 2283940)
Outline: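 Multiplexed viability counter-screen: after 5 days in charcoal-stripped-FBS medium, HEK293-PR-A-luc cells are plated, pinned with DMSO-dissolved compounds for 16 h at 37C, and ATP content is quantified luminescently via CellTiter-Glo.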

[7] = TOX21_PR_LUC_Followup_Agonist_viability: Viability Assessment in the Tox21 HEK293 Progesterone Receptor (PR) Agonism Luciferase Follow-Up Assay (AID 2283941);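 also: loss of signal means cytotoxicity so actives lower viability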
Outline: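 Cells were kept 5 days in charcoal-stripped serum medium before plating HEK293-PR-A-luc at 3,000 cells/well. After 5 h they received DMSO-dissolved compound and incubated 16 h at 37C. Viability was taken from CellTiter-Glo ATP luminescence.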

[8] = CEETOX_H295R_11DCORT_noMTC: CeeTox H295R High-throughput Steroidogenesis Assay for 11-Deoxycortisol (11DCORT), maximum tolerated concentration (MTC) filtered results only (AID 2283911; active = hit-call score of the fitted dose curve at least 0.9, where 1 is the maximum; inactive = score below 0.9); conditions: actives raise or lower the signal
Outline: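 HPLC-MS/MS read-out of 11-deoxycortisol after MTBE extraction of H295R medium. Cells: forskolin 10 uM pre-stimulation 48 h, chemical 48 h, 0.1% DMSO final. Bidirectional fit vs DMSO baseline; no MTC filtering.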

[9] = CEETOX_H295R_OHPREG_noMTC: CeeTox H295R High-throughput Steroidogenesis Assay for OH-Pregnenolone (OHPREG), maximum tolerated concentration (MTC) filtered results only (AID 2283912; active = hit-call score of the fitted dose curve at least 0.9, where 1 is the maximum; inactive = score below 0.9); conditions: actives raise or lower the signal
Outline: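 H295R cells prestimulated 48 h with 10 uM forskolin, then exposed 48 h to compound (0.1% DMSO). 17alpha-hydroxypregnenolone in medium measured by MTBE extraction and HPLC-MS/MS; bidirectional fit vs DMSO, concentrations not MTT/MTC-filtered.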

[10] = CEETOX_H295R_OHPROG_noMTC: CeeTox H295R High-throughput Steroidogenesis Assay for OH-Progesterone (OHPROG), maximum tolerated concentration (MTC) filtered results only (AID 2283914; active = hit-call score of the fitted dose curve at least 0.9, where 1 is the maximum; inactive = score below 0.9); conditions: actives raise or lower the signal
Outline: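 H295R cells prestimulated 48 h with 10 uM forskolin, then exposed 48 h to chemical (0.1% DMSO final). 17alpha-hydroxyprogesterone in medium quantified by HPLC-MS/MS after MTBE extraction; bidirectional fitting versus DMSO, concentrations not MTC-filtered.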

[11] = CEETOX_H295R_CORTISOL_noMTC: CeeTox H295R High-throughput Steroidogenesis Assay for Cortisol, maximum tolerated concentration (MTC) filtered results only (AID 2283916; active = hit-call score of the fitted dose curve at least 0.9, where 1 is the maximum; inactive = score below 0.9); conditions: actives raise or lower the signal
Outline: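 H295R human adrenal cells prestimulated 48 h with 10 uM forskolin, then exposed 48 h to chemical in 0.1% DMSO; cortisol in medium quantified by HPLC-MS/MS; bidirectional fit vs DMSO baseline, concentrations not MTT-filtered for MTC.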

[12] = CEETOX_H295R_CORTIC_noMTC: CeeTox H295R High-throughput Steroidogenesis Assay for Corticosterone (CORTIC), maximum tolerated concentration (MTC) filtered results only (AID 2283917; active = hit-call score of the fitted dose curve at least 0.9, where 1 is the maximum; inactive = score below 0.9); conditions: actives raise or lower the signal
Outline: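 H295R adrenal cells pre-stimulated 48 h with 10 uM forskolin, then exposed 48 h to chemical in 0.1% DMSO; corticosterone in medium quantified by HPLC-MS/MS, fitted bidirectionally versus DMSO without MTT-based concentration filtering.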

[13] = CEETOX_H295R_DOC_noMTC: CeeTox H295R High-throughput Steroidogenesis Assay for DOC, maximum tolerated concentration (MTC) filtered results only (AID 2283918; active = hit-call score of the fitted dose curve at least 0.9, where 1 is the maximum; inactive = score below 0.9); conditions: actives raise or lower the signal
Outline: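 H295R cells prestimulated 48 h with 10 uM forskolin, then exposed 48 h to chemical in 0.1% DMSO. 11-Deoxycorticosterone in medium measured by MTBE extraction and HPLC-MS/MS; bidirectional fit vs DMSO, no MTC filter.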

[14] = CEETOX_H295R_ESTRADIOL_noMTC: CeeTox H295R High-throughput Steroidogenesis Assay for Estradiol, maximum tolerated concentration (MTC) filtered results only (AID 2283919; active = hit-call score of the fitted dose curve at least 0.9, where 1 is the maximum; inactive = score below 0.9); conditions: actives raise or lower the signal
Outline: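 H295R human adrenal cells pre-stimulated 48 h with 10 uM forskolin, then exposed 48 h to chemical (0.1% DMSO final). Estradiol in medium measured by HPLC-MS/MS after MTBE extraction and dansyl derivatization; bidirectional fit versus DMSO, concentrations not MTT-filtered.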

[15] = CEETOX_H295R_PROG_noMTC: CeeTox H295R High-throughput Steroidogenesis Assay for Progesterone (PROG), maximum tolerated concentration (MTC) filtered results only (AID 2283920; active = hit-call score of the fitted dose curve at least 0.9, where 1 is the maximum; inactive = score below 0.9); conditions: actives raise or lower the signal
Outline: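 H295R cells, prestimulated 48 h with 10 uM forskolin, exposed 48 h to chemical in 0.1% DMSO. Medium progesterone quantified by MTBE extraction and HPLC-MS/MS; bidirectional fit versus DMSO, concentrations not MTT-filtered.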

[16] = CEETOX_H295R_ESTRONE_noMTC: CeeTox H295R High-throughput Steroidogenesis Assay for Estrone, maximum tolerated concentration (MTC) filtered results only (AID 2283921; active = hit-call score of the fitted dose curve at least 0.9, where 1 is the maximum; inactive = score below 0.9); conditions: actives raise or lower the signal
Outline: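 H295R cells prestimulated 48 h with 10 uM forskolin, then exposed 48 h to chemical in 0.1% DMSO; medium estrone measured by HPLC-MS/MS after MTBE extraction and dansyl derivatization, fitted bidirectionally versus DMSO without MTT-based MTC filtering.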

Measured: AC50

PGR (gene 5241), sequence (P06401 whole entry, looked up): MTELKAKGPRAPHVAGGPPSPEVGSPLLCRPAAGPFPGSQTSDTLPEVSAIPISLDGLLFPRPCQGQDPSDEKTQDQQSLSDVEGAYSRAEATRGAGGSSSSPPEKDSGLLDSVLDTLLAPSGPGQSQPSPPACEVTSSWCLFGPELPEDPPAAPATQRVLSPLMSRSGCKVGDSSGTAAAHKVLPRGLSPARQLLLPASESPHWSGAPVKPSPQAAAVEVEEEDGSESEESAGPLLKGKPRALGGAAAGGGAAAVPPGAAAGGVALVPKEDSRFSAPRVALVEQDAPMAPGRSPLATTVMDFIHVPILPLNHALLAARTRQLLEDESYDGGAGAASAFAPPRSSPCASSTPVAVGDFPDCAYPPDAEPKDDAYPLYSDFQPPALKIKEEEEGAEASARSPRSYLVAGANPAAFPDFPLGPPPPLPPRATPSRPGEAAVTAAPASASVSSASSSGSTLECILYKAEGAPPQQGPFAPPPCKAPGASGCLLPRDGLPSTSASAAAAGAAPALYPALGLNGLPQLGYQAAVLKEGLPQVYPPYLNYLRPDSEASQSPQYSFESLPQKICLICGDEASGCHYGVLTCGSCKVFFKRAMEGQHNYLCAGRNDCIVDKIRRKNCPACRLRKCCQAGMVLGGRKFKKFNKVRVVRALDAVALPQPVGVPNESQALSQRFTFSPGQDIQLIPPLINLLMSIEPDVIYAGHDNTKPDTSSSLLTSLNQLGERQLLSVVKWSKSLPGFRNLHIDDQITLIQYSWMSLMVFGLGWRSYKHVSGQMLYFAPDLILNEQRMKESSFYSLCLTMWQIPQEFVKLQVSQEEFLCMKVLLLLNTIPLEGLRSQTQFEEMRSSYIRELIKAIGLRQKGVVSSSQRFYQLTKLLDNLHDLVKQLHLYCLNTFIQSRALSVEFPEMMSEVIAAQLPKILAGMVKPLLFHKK

O=c1c(O)c(-c2ccc(O)c(O)c2)oc2cc(O)cc(O)c12
inactive: [1] | [2] | PGR (gene 5241) [3] | PGR (gene 5241) [4]

NC(=O)Cn1c(=O)cc(CCN2CCN(c3nccc4sccc34)CC2)c2ccc(F)cc21
inactive: [1] | [2]

C[C@]12C=CC(=O)C=C1CC[C@@H]1[C@@H]2C(=O)C[C@@]2(C)[C@H]1CC[C@]2(O)C(=O)CO
inactive: PGR (gene 5241) [3] | [5] | PGR (gene 5241) [4] | [6] | [7]

Cc1oc(-c2ccccc2)nc1CCOc1cccc2c1ccn2CCC(=O)O
active: [8] 9.6 µM | [13] 6.44 µM | [15] 12.9 µM
inactive: [2] | [9] | [10] | [11] | [12] | [14] | [16]

Cc1ccc(C)c(C)c1
inactive: [2]

CN[C@H]1CC[C@@H](c2ccc(Cl)c(Cl)c2)c2ccc(S(N)(=O)=O)cc21
inactive: [2]
